In PubChem BioAssay (NCI):
Several values for one entry are separate records, joined by “and”; a condition that tells them apart may be missing. Identical values can stand only once. About 83,000 compounds went through this panel and 20% of them were active in at least one assay; those are over-represented in the sample as a whole.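 Assay: single dose, 48 h. Readout: percent growth (0 = no net growth; negative = cell death). Active: <10.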 Activity calls are given as the source filed them.

These compounds were tested on TK-10 renal (assay: NCI-60 one-dose screen, 48 h (100 = growth as untreated, 0 = no growth, -100 = all killed)). Conditions: 10 µM unless noted.

Compound	growth
NC(=O)CC1OC(=O)Cc2cc3c(c(O)c21)C(=O)c1c(O)cccc1C3=O (configuration not stated)	57.5% [100 µM] (inactive)
NNc1[nH]c(=S)[nH]c1C(N)=O	121% [100 µM] (inactive) and 111% [100 µM] (inactive)
O=C1NC(N/N=C\c2ccccc2)=N/C1=C/c1ccc(Cl)cc1	-70.8% [100 µM] (active) and 57.9% [100 µM] (inactive)
CCC/C(Cl)=N/OC(=O)Nc1cccc(F)c1	-100% [100 µM] (active)
CC(=O)C1=C(C)N2C(=NC3=C(CCc4ccccc43)C2c2cccc(Br)c2)S1 (configuration not stated)	112% [100 µM] (inactive) and 48.5% [100 µM] (inactive)
Cc1ccc(/C=N/Nc2nc3ccccc3s2)s1	14.8% [100 µM] (inactive) and 8.44% [100 µM] (active)
C=C1C2CCC3C4(C)CCCC(C)(C(=O)O)C4CCC3(C2)C1OC(=O)/C(C)=C/C (configuration not stated)	27.3% [100 µM] (inactive) and 79.6% [100 µM] (inactive)
CCCCCCSC[C@H](OC(C)=O)[C@@H](OC(C)=O)[C@@H](OC(C)=O)[C@@H](COC(C)=O)OC(C)=O	95.1% [100 µM] (inactive) and 101% [100 µM] (inactive)
Cc1ccc(/C=N/Nc2cnccn2)s1	116% [100 µM] (inactive) and 93% [100 µM] (inactive)
C[N+](C)(CCNC(=O)c1cccc2cc3ccccc3nc12)Cc1ccc([N+](=O)[O-])s1	72% [25 µM] (inactive) and 30.2% [25 µM] (inactive)
NC(Cc1ccc(S(=O)(=O)O)cc1)C(=O)NC(Cc1ccc(S(=O)(=O)O)cc1)C(=O)NC(Cc1ccc(S(=O)(=O)O)cc1)C(=O)NC(Cc1ccc(S(=O)(=O)O)cc1)C(=O)O (configuration not stated)	102% [100 µM] (inactive) and 111% [100 µM] (inactive)
Cc1ccc(NC(=O)/C(=N\NC(N)=O)c2c(O)c3ccccc3[nH]c2=O)cc1	123% [100 µM] (inactive) and 118% [100 µM] (inactive)
Cc1ccc(NC2=N/C(=C/c3ccccc3)C(Cl)=N2)cc1	82.6% [100 µM] (inactive) and -17.1% [100 µM] (active)
CC(=N/N=C/c1ccccn1)/C(C)=N/N=C(C)/C(C)=N/N=C(C)/C(C)=N/N=C(C)/C(C)=N\N=C\c1ccccn1	99.9% [100 µM] (inactive) and 81.3% [100 µM] (inactive)
O=C1c2ccccc2-c2c1c1ccccc1c(=O)n2-c1cccnc1	59.8% [100 µM] (inactive) and -34% [100 µM] (active)
Cc1ccc(C)c(NC(=O)/C(=N\N)C(c2cnc3ccc([N+](=O)[O-])cc3n2)[N+](=O)[O-])c1 (configuration not stated)	146% [100 µM] (inactive) and 18.1% [100 µM] (inactive)
COc1cc2c3cc1Oc1c(OC)c(OC)cc4c1C(Cc1ccc(O)c(c1)-c1cc(ccc1OC)CC3N(C)CC2)N(C)CC4 (configuration not stated)	-41.8% [100 µM] (active) and -97% [100 µM] (active)
CCCCCCCCCC(=O)CC(=O)c1c(O)cc(O)cc1O	-1.86% [75 µM] (active) and 10% [75 µM] (inactive)
Clc1ccc(C2C3COc4ccccc4C3=NN2c2ccccc2)cc1 (configuration not stated)	77% [100 µM] (inactive) and 31.3% [100 µM] (inactive)

Compound	growth
COc1cc2c(cc1C1COc3cc4occc4cc3C1=O)OCO2 (configuration not stated)	88.2% [100 µM] (inactive) and 80.4% [100 µM] (inactive)
COc1cc2oc3c(c(=O)c2c(O)c1/C=C/C(C)C)CCC(C)(C)Oc1cc(O)ccc1-3	35% [100 µM] (inactive) and -96.5% [100 µM] (active)
N/N=C(\C(=O)Nc1ccc([N+](=O)[O-])cc1)C(C1=Nc2cc([N+](=O)[O-])ccc2NC1)[N+](=O)[O-] (configuration not stated)	117% [100 µM] (inactive) and 4.46% [100 µM] (active)
O=C(NC1=NC2C=CC([N+](=O)[O-])=CC2S1)C(=O)Nn1c(=S)[nH]c2ccccc2c1=O (configuration not stated)	7.66% [100 µM] (active) and 13.1% [100 µM] (inactive)
CC(=O)C1=C(C)N2C(=NC3=C(CCc4ccccc43)C2c2ccc(Cl)cc2)S1 (configuration not stated)	72.8% [100 µM] (inactive) and 35.4% [100 µM] (inactive)
CCOC(=O)c1cc(C)nc2c1c(=O)n(-c1ccccc1)c(=O)n2CCCCN1CCN(c2ncccn2)CC1	116% [100 µM] (inactive) and 111% [100 µM] (inactive)
COC(=O)C(/C(=N/NC(N)=O)C(=O)Nc1ccc(C)cc1)c1nc2ccc([N+](=O)[O-])cc2[nH]c1=O (configuration not stated)	111% [100 µM] (inactive) and 43.2% [100 µM] (inactive)
CC(C)=CCc1c(OC(=O)c2c(C)cc(O)cc2O)cc(CO)c(CO)c1O	1.66% [100 µM] (active) and -100% [100 µM] (active)
CC1(C)Oc2ccc3c(=O)cc(-c4ccc(F)cc4)oc3c2C1C(=O)O (configuration not stated)	100% [100 µM] (inactive) and 99.3% [100 µM] (inactive)
COc1ccc2cc(CN3CCC(C4CCNCC4)CC3)ccc2c1	-89.6% [100 µM] (active) and -100% [100 µM] (active)
C/C=C1\NC(=O)[C@H]2CSSCCC=C[C@H](CC(=O)N[C@H](C(C)C)C(=O)N2)OC(=O)[C@H](C(C)C)NC1=O	-93% [0.1 µM] (active) and -98.3% [0.1 µM] (active)
COc1ccc(-c2nc3ccccc3c(=S)n2OC(C)=O)cc1	47% [25 µM] (inactive) and -21.7% [25 µM] (active)
COC(=O)C(=O)C(C(=O)C(=O)Nc1ccc(Cl)c(Cl)c1)c1nc2ccc(C(=O)c3ccccc3)cc2[nH]c1=O (configuration not stated)	89.4% [100 µM] (inactive) and 14.4% [100 µM] (inactive)
COc1ccc2nc(NC(=O)/C(C#N)=C/c3ccccc3)sc2c1	52.5% [100 µM] (inactive) and -23.1% [100 µM] (active)
COC(=O)/C=C\C(C#N)(C#N)N=Cc1ccsc1	-98.5% [100 µM] (active) and -84.4% [100 µM] (active)
CC1(C)S[C@H](CN)N[C@H]1C(=O)OC(c1ccccc1)c1ccccc1	49% [100 µM] (inactive) and -32.5% [100 µM] (active)
N#CC(=S)Nc1ccc(F)cc1	33.9% [100 µM] (inactive) and 8.52% [100 µM] (active)
OCc1ccccc1OC1OC(CO)C(O)C(O)C1O (configuration not stated)	97.4% [100 µM] (inactive) and 97.5% [100 µM] (inactive)
